# In PMC11006913:
# Positions count from the first letter of the chain named.
# Legend:
# Test in all cases: PBM; 200 nM protein, PBS
# Settings in all cases: dsDNA, one strand shown
# SHOX [1] = target: SHOX (Homo sapiens, UniProt O15266 103-189)
# MSX2 [2] = target: MSX2 (Homo sapiens, UniProt P35548 130-214, R199I)
# SHOX [3] = target: SHOX (Homo sapiens, UniProt O15266 103-189, R173C)
# MSX2 [4] = target: MSX2 (Homo sapiens, UniProt P35548 130-214)
# MSX2 [5] = target: MSX2 (Homo sapiens, UniProt P35548 130-214, F161Y)
# HOXB6 [6] = target: HOXB6 (Homo sapiens, UniProt P17509 132-218, K202E)
# ALX3 [7] = target: ALX3 (Homo sapiens, UniProt O95076 139-225, N203Q)
# ALX3 [8] = target: ALX3 (Homo sapiens, UniProt O95076 139-225)
# ALX3 [9] = target: ALX3 (Homo sapiens, UniProt O95076 139-225, L168Q)
# ALX3 [10] = target: ALX3 (Homo sapiens, UniProt O95076 139-225, L168V)
# ALX3 [11] = target: ALX3 (Homo sapiens, UniProt O95076 139-225, N203S)
# HOXB6 [12] = target: HOXB6 (Homo sapiens, UniProt P17509 132-218)
# HOXB9 [13] = target: HOXB9 (Homo sapiens, UniProt P17482 171-250)
# HOXB9 [14] = target: HOXB9 (Homo sapiens, UniProt P17482 171-250, R186Q)
# PRRX1 [15] = target: PRRX1 (Homo sapiens, UniProt P54821 80-166, F113S)
# PRRX1 [16] = target: PRRX1 (Homo sapiens, UniProt P54821 80-166)
# PAX4 [17] = target: T1, PAX4 (Homo sapiens, UniProt O43316 9-242, R200K)
# T1 sequence: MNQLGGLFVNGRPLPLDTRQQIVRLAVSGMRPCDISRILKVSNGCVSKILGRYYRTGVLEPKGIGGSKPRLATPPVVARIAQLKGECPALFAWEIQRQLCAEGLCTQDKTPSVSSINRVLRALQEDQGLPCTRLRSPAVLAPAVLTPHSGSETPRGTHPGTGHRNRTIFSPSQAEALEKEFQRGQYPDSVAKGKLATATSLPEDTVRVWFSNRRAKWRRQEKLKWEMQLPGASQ
# PAX4 [18] = target: T2, PAX4 (Homo sapiens, UniProt O43316 9-242)
# T2 sequence: T1 sequence with K192R
# NKX2-6 = target: T3, NKX2-6 (Homo sapiens, UniProt A6NCS4 118-204, R150C)
# T3 sequence: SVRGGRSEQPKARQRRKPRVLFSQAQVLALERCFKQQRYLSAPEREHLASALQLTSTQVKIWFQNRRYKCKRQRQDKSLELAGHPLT
# PAX4 [19] = target: T4, PAX4 (Homo sapiens, UniProt O43316 9-242, R200Q)
# T4 sequence: T1 sequence with K192Q
# PAX4 [20] = target: T5, PAX4 (Homo sapiens, UniProt O43316 9-242, F177V)
# T5 sequence: T1 sequence with F169V, K192R
# PAX4 [21] = target: T6, PAX4 (Homo sapiens, UniProt O43316 9-242, F177Y)
# T6 sequence: T1 sequence with F169Y, K192R
# PAX4 [22] = target: T7, PAX4 (Homo sapiens, UniProt O43316 9-242, R227W)
# T7 sequence: T1 sequence with K192R, R219W
# SHOX (Homo sapiens, UniProt O15266 103-189), sequence (O15266 103-189): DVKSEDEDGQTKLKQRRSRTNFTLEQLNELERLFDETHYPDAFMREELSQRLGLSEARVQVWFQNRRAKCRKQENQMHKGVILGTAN
# SHOX (Homo sapiens, UniProt O15266 103-189, R173C), sequence (O15266 103-189 R173C): as the sequence (O15266 103-189) above, with R71C counted along it
# MSX2 (Homo sapiens, UniProt P35548 130-214, F161Y), sequence (P35548 130-214 F161Y): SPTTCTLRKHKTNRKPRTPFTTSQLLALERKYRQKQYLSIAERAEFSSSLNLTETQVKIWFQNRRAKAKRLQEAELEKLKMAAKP
# MSX2 (Homo sapiens, UniProt P35548 130-214, R199I), sequence (P35548 130-214 R199I): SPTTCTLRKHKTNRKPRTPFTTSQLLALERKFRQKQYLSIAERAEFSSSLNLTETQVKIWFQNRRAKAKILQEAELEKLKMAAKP
# MSX2 (Homo sapiens, UniProt P35548 130-214), sequence (P35548 130-214): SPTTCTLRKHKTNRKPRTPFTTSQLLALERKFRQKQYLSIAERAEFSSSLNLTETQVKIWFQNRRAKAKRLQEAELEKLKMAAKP
# HOXB6 (Homo sapiens, UniProt P17509 132-218), sequence (P17509 132-218): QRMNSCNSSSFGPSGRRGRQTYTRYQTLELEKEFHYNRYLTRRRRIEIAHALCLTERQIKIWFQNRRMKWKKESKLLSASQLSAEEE
# HOXB9 (Homo sapiens, UniProt P17482 171-250), sequence (P17482 171-250): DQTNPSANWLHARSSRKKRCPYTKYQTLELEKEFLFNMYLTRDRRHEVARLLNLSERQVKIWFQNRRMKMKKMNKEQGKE
# ALX3 (Homo sapiens, UniProt O95076 139-225, N203Q), sequence (O95076 139-225 N203Q): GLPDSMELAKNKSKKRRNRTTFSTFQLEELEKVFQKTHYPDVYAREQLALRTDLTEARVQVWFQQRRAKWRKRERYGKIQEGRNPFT
# PRRX1 (Homo sapiens, UniProt P54821 80-166, F113S), sequence (P54821 80-166 F113S): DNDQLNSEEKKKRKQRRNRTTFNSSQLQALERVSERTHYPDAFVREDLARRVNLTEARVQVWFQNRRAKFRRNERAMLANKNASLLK
# ALX3 (Homo sapiens, UniProt O95076 139-225), sequence (O95076 139-225): as the sequence (O95076 139-225 N203Q) above, with Q65N counted along it
# ALX3 (Homo sapiens, UniProt O95076 139-225, L168V), sequence (O95076 139-225 L168V): as the sequence (O95076 139-225 N203Q) above, with L30V, Q65N counted along it
# ALX3 (Homo sapiens, UniProt O95076 139-225, N203S), sequence (O95076 139-225 N203S): as the sequence (O95076 139-225 N203Q) above, with Q65S counted along it
# PRRX1 (Homo sapiens, UniProt P54821 80-166), sequence (P54821 80-166): as the sequence (P54821 80-166 F113S) above, with S34F counted along it
# ALX3 (Homo sapiens, UniProt O95076 139-225, L168Q), sequence (O95076 139-225 L168Q): as the sequence (O95076 139-225 N203Q) above, with L30Q, Q65N counted along it
# HOXB6 (Homo sapiens, UniProt P17509 132-218, K202E), sequence (P17509 132-218 K202E): as the sequence (P17509 132-218) above, with K71E counted along it
# HOXB9 (Homo sapiens, UniProt P17482 171-250, R186Q), sequence (P17482 171-250 R186Q): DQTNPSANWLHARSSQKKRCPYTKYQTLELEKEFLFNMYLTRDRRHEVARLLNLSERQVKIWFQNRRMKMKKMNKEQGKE
sequence,measurement,setting,value
CAAGCTTG,binding signal,SHOX [1],"7.28 upbm affinity estimate (log intensity, higher = more binding, comparable within an allelic series)"
same,binding signal,MSX2 [2],"9.71 upbm affinity estimate (log intensity, higher = more binding, comparable within an allelic series)"
same,binding signal,SHOX [3],"7.33 upbm affinity estimate (log intensity, higher = more binding, comparable within an allelic series)"
same,binding signal,MSX2 [4],"9.69 upbm affinity estimate (log intensity, higher = more binding, comparable within an allelic series)"
same,binding signal,MSX2 [5],"9.69 upbm affinity estimate (log intensity, higher = more binding, comparable within an allelic series)"
GCGCCAGC,binding signal,SHOX [1],"7.13 upbm affinity estimate (log intensity, higher = more binding, comparable within an allelic series)"
same,binding signal,MSX2 [2],"9.22 upbm affinity estimate (log intensity, higher = more binding, comparable within an allelic series)"
same,binding signal,SHOX [3],"6.97 upbm affinity estimate (log intensity, higher = more binding, comparable within an allelic series)"
same,binding signal,MSX2 [4],"9.48 upbm affinity estimate (log intensity, higher = more binding, comparable within an allelic series)"
same,binding signal,MSX2 [5],"9.39 upbm affinity estimate (log intensity, higher = more binding, comparable within an allelic series)"
CCAGCTCC,binding signal,SHOX [1],"7.19 upbm affinity estimate (log intensity, higher = more binding, comparable within an allelic series)"
same,binding signal,HOXB6 [6],"8.94 upbm affinity estimate (log intensity, higher = more binding, comparable within an allelic series)"
same,binding signal,ALX3 [7],"7.65 upbm affinity estimate (log intensity, higher = more binding, comparable within an allelic series)"
same,binding signal,SHOX [3],"7.18 upbm affinity estimate (log intensity, higher = more binding, comparable within an allelic series)"
same,binding signal,ALX3 [8],"7.54 upbm affinity estimate (log intensity, higher = more binding, comparable within an allelic series)"
same,binding signal,ALX3 [9],"7.75 upbm affinity estimate (log intensity, higher = more binding, comparable within an allelic series)"
same,binding signal,ALX3 [10],"7.76 upbm affinity estimate (log intensity, higher = more binding, comparable within an allelic series)"
same,binding signal,ALX3 [11],"7.69 upbm affinity estimate (log intensity, higher = more binding, comparable within an allelic series)"
same,binding signal,HOXB6 [12],"8.78 upbm affinity estimate (log intensity, higher = more binding, comparable within an allelic series)"
GTACAATA,binding signal,SHOX [1],"8.08 upbm affinity estimate (log intensity, higher = more binding, comparable within an allelic series)"
same,binding signal,HOXB9 [13],"9.8 upbm affinity estimate (log intensity, higher = more binding, comparable within an allelic series)"
same,binding signal,HOXB9 [14],"9.79 upbm affinity estimate (log intensity, higher = more binding, comparable within an allelic series)"
CGAACCGC,binding signal,SHOX [1],"7.29 upbm affinity estimate (log intensity, higher = more binding, comparable within an allelic series)"
same,binding signal,PRRX1 [15],"9.29 upbm affinity estimate (log intensity, higher = more binding, comparable within an allelic series)"
same,binding signal,SHOX [3],"7.2 upbm affinity estimate (log intensity, higher = more binding, comparable within an allelic series)"
same,binding signal,PRRX1 [16],"9.38 upbm affinity estimate (log intensity, higher = more binding, comparable within an allelic series)"
CACCACCC,binding signal,SHOX [1],"7.17 upbm affinity estimate (log intensity, higher = more binding, comparable within an allelic series)"
same,binding signal,PAX4 [17],"9.48 upbm affinity estimate (log intensity, higher = more binding, comparable within an allelic series)"
same,binding signal,PAX4 [18],"9.49 upbm affinity estimate (log intensity, higher = more binding, comparable within an allelic series)"
same,binding signal,NKX2-6,"9.46 upbm affinity estimate (log intensity, higher = more binding, comparable within an allelic series)"
same,binding signal,PAX4 [19],"9.54 upbm affinity estimate (log intensity, higher = more binding, comparable within an allelic series)"
same,binding signal,SHOX [3],"7.25 upbm affinity estimate (log intensity, higher = more binding, comparable within an allelic series)"
same,binding signal,PAX4 [20],"9.4 upbm affinity estimate (log intensity, higher = more binding, comparable within an allelic series)"
same,binding signal,PAX4 [21],"9.47 upbm affinity estimate (log intensity, higher = more binding, comparable within an allelic series)"
same,binding signal,PAX4 [22],"9.4 upbm affinity estimate (log intensity, higher = more binding, comparable within an allelic series)"
